“And” between values parts separate entries of the source, which are not always exact repeats. Equal entries are not always repeated. Results filed as inconclusive are left out. Some structures have more than one record in an assay (separate samples or runs), and their calls can disagree. The source made the active and inactive calls. Unless noted, calls follow the shape of the dose curve; as a rule, active = well fitted curve in the direction sought with a large enough effect in the repeat runs; inconclusive = weak or mixed curves; inactive = no such curve, though single readings can be large; an effect the other way counts as inactive or inconclusive.

This is an account of results in PubChem BioAssay (Tox21).

A short description of assay [1]: qHTS assay to identify aromatase inhibitors - cell viability counter screen (AID 743084).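 Also: cells stimulated with testosterone during compound exposure; nearly all actives have a fitted effect of over 55% in size.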 In general terms: Quantitative high-throughput screening tests each substance at several concentrations.
Assay [2] addresses Aryl hydrocarbon receptor (Homo sapiens) (UniProt P35869). Put plainly: qHTS assay to identify small molecule that activate the aryl hydrocarbon receptor (AhR) signaling pathway (AID 743085). Also: nearly all actives have a fitted effect of over 15% in size. Also: potency is read from the fitted curve at half-maximal effect.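 As to activation: HG2L7.5c1 human HepG2 liver cells with stably integrated DRE-driven firefly reporter; series mostly up to about 70 µM.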 In outline:
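Compounds were tested in HepG2 hepatocellular carcinoma cells harbouring a stably integrated luciferase gene under control of 20 DREs. Increased reporter signal after 24 h treatment at 37C was taken as AhR activation.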

Assay [3] addresses Peroxisome proliferator-activated receptor gamma (Homo sapiens) (UniProt P37231). The assay can be described thus: qHTS assay to identify small molecule agonists of the peroxisome proliferator-activated receptor gamma (PPARg) signaling pathway (AID 743094; active = well fitted activation curve with a large enough effect in the signal ratio in the repeat runs, not every such curve was filed as active; the % refers to the signal ratio). In a few lines: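 Agonist activity was taken from a beta-lactamase reporter (FRET substrate, 1 h at room temperature) in HEK293H cells carrying a PPARg UAS-bla construct. Compounds in DMSO were incubated 17 h at 37C after a 5 h cell pre-incubation.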

Assay [4] shares this target. Put plainly: qHTS assay to identify small molecule antagonists of the peroxisome proliferator-activated receptor gamma (PPARg) signaling pathway (AID 743191; calls by dose curve; also: series mostly up to about 63 µM; nearly all actives have a fitted effect of over 30% in size). In outline:
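GeneBLAzer PPARg UAS-bla HEK293H cells, 5 h post-plating, exposed to compounds 17 h at 37C. LiveBLAzer B/G FRET substrate added for 1 h at room temperature; beta-lactamase reporter read by fluorescence intensity.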

A short description of assay [5]: qHTS assay to identify small molecule antagonists of the peroxisome proliferator-activated receptor gamma (PPARg) signaling pathway - cell viability counter screen (AID 743194). Also: nearly all actives have a fitted effect of over 55% in size. The settings on record: Potency: co-treated with 50 nM rosiglitazone. In outline:
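Cytotoxicity counter screen in PPARg-bla HEK293H cells, same wells as reporter assay. Compounds plus 50 nM rosiglitazone (final) for 17 h at 37 C, then viability read by CellTiter-Glo luminescence.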

The nature of assay [6]: qHTS assay for small molecule agonists of the antioxidant response element (ARE) signaling pathway - cell viability counter screen (AID 743203; calls by dose curve; also: nearly all actives have a fitted effect of over 55% in size; also: potency is read from the fitted curve at half-maximal effect). In a few lines:
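Viability counter screen: CellTiter-Glo luminescence, read after 30 min at room temperature, in ARE-bla HepG2 wells. Compound exposure lasted 16 h at 37C/5% CO2, following a 5 h pre-incubation of the cells after plating.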

Assay [7] in a line: qHTS assay for small molecule activators of the heat shock response signaling pathway - cell viability counter screen (AID 743209). Also: nearly all actives have a fitted effect of over 50% in size. Also: potency is read from the fitted curve at half-maximal effect. In outline: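 Cytotoxicity counter screen run in the same wells as the heat-shock bla reporter assay: HeLa HSE-bla cells, 5 h compound exposure at 37 C, viability read by CellTiter-Glo luminescence.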
Assay [8] can be described thus: qHTS assay for small molecule activators of the heat shock response signaling pathway (AID 743210; active = well fitted activation curve with a large enough effect in the signal ratio in the repeat runs, with a control signal flat, not every such curve was filed as active; the % refers to the signal ratio;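 also: HeLa cells with beta-lactamase reporter driven by heat shock elements; series mostly up to about 63 µM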). In a few lines: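 Following overnight attachment, HSE-bla HeLa cells received test compounds for 5 h at 37 C; beta-lactamase activity was then detected via FRET substrate fluorescence.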
A short description of assay [9]: qHTS assay to identify small molecule agonists of the peroxisome proliferator-activated receptor delta (PPARd) signaling pathway - cell viability counter screen (AID 743211). Also: nearly all actives have a fitted effect of over 55% in size. Also: potency is read from the fitted curve at half-maximal effect. In outline: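 Counter screen for cytotoxicity run in parallel with the PPARd reporter screen. Beta-lactamase reporter HEK293H cells exposed to compounds 17 h; ATP-based CellTiter-Glo luminescence quantified viability.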

The target of assay [10] is Peroxisome proliferator-activated receptor delta (Homo sapiens) (UniProt Q03181). The assay can be described thus: qHTS assay to identify small molecule agonists of the peroxisome proliferator-activated receptor delta (PPARd) signaling pathway (AID 743212; calls by dose curve). In a few lines: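 Tox21 library screened in GeneBLAzer PPARd UAS-bla HEK293H cells. After compound treatment at 37 C, a FRET-based beta-lactamase substrate was applied for 2 h and fluorescence recorded.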
Peroxisome proliferator-activated receptor delta (Homo sapiens), sequence (Q03181 whole entry, looked up): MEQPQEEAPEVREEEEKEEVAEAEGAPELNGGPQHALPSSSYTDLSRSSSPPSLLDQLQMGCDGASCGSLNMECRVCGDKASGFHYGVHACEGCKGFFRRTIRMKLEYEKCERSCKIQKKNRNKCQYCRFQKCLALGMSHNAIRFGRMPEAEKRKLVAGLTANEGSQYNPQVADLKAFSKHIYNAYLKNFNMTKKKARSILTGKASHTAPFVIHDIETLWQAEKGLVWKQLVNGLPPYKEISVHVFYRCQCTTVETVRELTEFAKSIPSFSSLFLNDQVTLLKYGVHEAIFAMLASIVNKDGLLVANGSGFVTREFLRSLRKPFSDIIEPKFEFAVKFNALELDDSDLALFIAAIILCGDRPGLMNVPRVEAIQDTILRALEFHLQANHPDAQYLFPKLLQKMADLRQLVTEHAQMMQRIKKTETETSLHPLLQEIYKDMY

Assay [11] is described as follows: qHTS assay to identify small molecule antagonists of the peroxisome proliferator-activated receptor delta (PPARd) signaling pathway - cell viability counter screen (AID 743213). Also: nearly all actives have a fitted effect of over 50% in size. Also: potency is read from the fitted curve at half-maximal effect. In a few lines:
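Luminescence from CellTiter-Glo, added after the bla read and incubated 30 min at room temperature, gives viability of HEK293H PPARd-bla cells exposed to compounds for 17 h at 37 C with 300 nM L165041.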

The target of assay [12] is Peroxisome proliferator-activated receptor delta (Homo sapiens) (UniProt Q03181). The assay can be described thus: qHTS assay to identify small molecule antagonists of the peroxisome proliferator-activated receptor delta (PPARd) signaling pathway (AID 743215; active = well fitted inhibition curve with a large enough effect in the signal ratio in the repeat runs, not every such curve was filed as active; the % refers to the signal ratio;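 also: cells stimulated with agonist L165041 at 300 nM final during compound exposure; series mostly up to about 62 µM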). In outline: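 Agonist L165041 (300 nM final) added with compound to PPARd-bla HEK293H UAS-bla reporter cells; 17 h incubation at 37 C. Read-out: LiveBLAzer FRET substrate, 2 h at room temperature, fluorescence intensity.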

In assay [13] the target is Bile acid receptor (Homo sapiens) (UniProt Q96RI1). The assay can be described thus: qHTS assay to identify small molecule antagonists of the farnesoid-X-receptor (FXR) signaling pathway (AID 743217; active = well fitted inhibition curve with a large enough effect in the signal ratio in the repeat runs, not every such curve was filed as active; the % refers to the signal ratio). In a few lines: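 Antagonist mode: chenodeoxycholic acid at 50 uM final stimulates a UAS-driven beta-lactamase reporter in HEK 293T FXR-bla cells during 16 h, 37C compound exposure. Read-out is FRET substrate fluorescence after 2 h at room temperature.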
Bile acid receptor (Homo sapiens), sequence (Q96RI1 whole entry, looked up): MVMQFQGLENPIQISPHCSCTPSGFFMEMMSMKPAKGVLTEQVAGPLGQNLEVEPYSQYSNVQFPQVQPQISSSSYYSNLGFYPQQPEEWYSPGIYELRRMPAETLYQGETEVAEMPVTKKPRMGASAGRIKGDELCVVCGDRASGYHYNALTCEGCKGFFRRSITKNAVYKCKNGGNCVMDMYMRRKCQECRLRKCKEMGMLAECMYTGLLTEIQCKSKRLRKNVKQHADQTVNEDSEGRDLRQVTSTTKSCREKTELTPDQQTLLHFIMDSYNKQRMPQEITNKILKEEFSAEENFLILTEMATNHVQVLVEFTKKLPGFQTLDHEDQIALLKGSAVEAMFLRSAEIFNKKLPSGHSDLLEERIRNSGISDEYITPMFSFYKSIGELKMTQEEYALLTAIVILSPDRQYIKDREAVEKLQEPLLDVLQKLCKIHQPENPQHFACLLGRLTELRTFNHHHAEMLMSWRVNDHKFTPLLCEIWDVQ

Assay [14] has the same target. Put plainly: qHTS assay to identify small molecule agonists of the farnesoid-X-receptor (FXR) signaling pathway (AID 743220; active = well fitted activation curve with a large enough effect in the signal ratio in the repeat runs, not every such curve was filed as active; the % refers to the signal ratio). In outline:
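FXR-UAS-bla HEK 293T cells carrying a UAS-driven beta-lactamase reporter were plated for 5 h at 37C/5% CO2, then exposed to DMSO-dissolved Tox21 10K compounds for 16 h at 37C. A LiveBLAzer B/G FRET substrate was loaded for 2 h at room temperature before fluorescence reading.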

Assay [15] can be described thus: qHTS assay to identify small molecule antagonists of the farnesoid-X-receptor (FXR) signaling pathway - cell viability counter screen (AID 743221; active = well fitted cell-killing curve with a large enough effect in the repeat runs, not every such curve was filed as active; also: nearly all actives have a fitted effect of over 50% in size; also: potency is read from the fitted curve at half-maximal effect). In outline:
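Multiplexed counter screen: viability of FXR-bla HEK 293T cells under agonist stimulation by chenodeoxycholic acid (50 uM, final) and test compound for 16 h at 37 C, measured by CellTiter-Glo luminescence in the reporter wells.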

The target in assay [16] is Vitamin D3 receptor (Homo sapiens) (UniProt P11473). The assay can be described thus: qHTS assay to identify small molecule agonists of the vitamin D receptor (VDR) signaling pathway (AID 743222; calls by dose curve). In outline:
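Agonist mode, beta-lactamase reporter: fluorescence from LiveBLAzer B/G FRET substrate (2 h, room temperature) read after 16 h compound treatment at 37 C of VDR-bla cells, which were pre-incubated 4 h after seeding.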

The target is the same in assay [17]. Put plainly: qHTS assay to identify small molecule antagonists of the vitamin D receptor (VDR) signaling pathway (AID 743223; active = well fitted inhibition curve with a large enough effect in the signal ratio in the repeat runs, not every such curve was filed as active; the % refers to the signal ratio). In outline: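 Cells carrying a VDR-driven beta-lactamase reporter (VDR-bla) were co-treated with compound and 3 nM final 1alpha,25-dihydroxyvitamin D3 for 16 h at 37C; reporter activity was measured as FRET substrate fluorescence after 2 h at room temperature.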

Assay [18] can be described thus: qHTS assay to identify small molecule that activate the aryl hydrocarbon receptor (AhR) signaling pathway - cell viability counter screen (AID 743086).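 Also: HepG2 liver cells carrying the AhR DRE luciferase reporter; series mostly up to about 70 µM; nearly all actives have a fitted effect of over 45% in size.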 In outline: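 HepG2-AhR-luc (HG2L7.5c1) cells, 4000/well, treated 24 h at 37 C with compound; viability measured as CellTiter-Fluor fluorescence after 30 min in the same wells as the luciferase read.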
Assay [19] can be described thus: qHTS assay for small molecule agonists of the antioxidant response element (ARE) signaling pathway (AID 743202; active = well fitted activation curve with a large enough effect in the signal ratio in the repeat runs, not every such curve was filed as active; the % refers to the signal ratio; also: potency is read from the fitted curve at half-maximal effect). In outline: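 HepG2 ARE-bla cells; 16 h treatment at 37 C; FRET-based beta-lactamase fluorescence read after 2 h substrate incubation at room temperature.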
Assay [20] in a line: qHTS assay to identify small molecule agonists of the farnesoid-X-receptor (FXR) signaling pathway - cell viability counter screen (AID 743218). Also: nearly all actives have a fitted effect of over 45% in size. In outline: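 Viability counter screen in the same wells: CellTiter-Glo luminescence, 30 min room-temperature incubation, measured after the beta-lactamase read. Cells were GeneBLAzer FXR-UAS-bla HEK 293T, compound-treated 16 h at 37C.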

Peroxisome proliferator-activated receptor gamma (Homo sapiens), sequence (P37231 whole entry, looked up): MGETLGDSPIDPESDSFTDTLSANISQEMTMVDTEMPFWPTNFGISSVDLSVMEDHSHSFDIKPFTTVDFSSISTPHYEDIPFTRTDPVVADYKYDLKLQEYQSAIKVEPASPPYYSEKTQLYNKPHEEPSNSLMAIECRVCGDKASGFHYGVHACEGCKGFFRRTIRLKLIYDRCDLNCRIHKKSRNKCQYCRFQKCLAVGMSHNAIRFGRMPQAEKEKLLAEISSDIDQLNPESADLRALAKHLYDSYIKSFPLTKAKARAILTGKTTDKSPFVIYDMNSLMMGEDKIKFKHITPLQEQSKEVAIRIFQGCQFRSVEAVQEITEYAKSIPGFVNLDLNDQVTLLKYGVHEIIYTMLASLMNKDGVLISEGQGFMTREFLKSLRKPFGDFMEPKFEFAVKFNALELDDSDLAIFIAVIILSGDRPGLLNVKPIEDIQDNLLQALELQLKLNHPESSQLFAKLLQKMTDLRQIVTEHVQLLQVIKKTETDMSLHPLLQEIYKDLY
Aryl hydrocarbon receptor (Homo sapiens), sequence (P35869 whole entry, looked up): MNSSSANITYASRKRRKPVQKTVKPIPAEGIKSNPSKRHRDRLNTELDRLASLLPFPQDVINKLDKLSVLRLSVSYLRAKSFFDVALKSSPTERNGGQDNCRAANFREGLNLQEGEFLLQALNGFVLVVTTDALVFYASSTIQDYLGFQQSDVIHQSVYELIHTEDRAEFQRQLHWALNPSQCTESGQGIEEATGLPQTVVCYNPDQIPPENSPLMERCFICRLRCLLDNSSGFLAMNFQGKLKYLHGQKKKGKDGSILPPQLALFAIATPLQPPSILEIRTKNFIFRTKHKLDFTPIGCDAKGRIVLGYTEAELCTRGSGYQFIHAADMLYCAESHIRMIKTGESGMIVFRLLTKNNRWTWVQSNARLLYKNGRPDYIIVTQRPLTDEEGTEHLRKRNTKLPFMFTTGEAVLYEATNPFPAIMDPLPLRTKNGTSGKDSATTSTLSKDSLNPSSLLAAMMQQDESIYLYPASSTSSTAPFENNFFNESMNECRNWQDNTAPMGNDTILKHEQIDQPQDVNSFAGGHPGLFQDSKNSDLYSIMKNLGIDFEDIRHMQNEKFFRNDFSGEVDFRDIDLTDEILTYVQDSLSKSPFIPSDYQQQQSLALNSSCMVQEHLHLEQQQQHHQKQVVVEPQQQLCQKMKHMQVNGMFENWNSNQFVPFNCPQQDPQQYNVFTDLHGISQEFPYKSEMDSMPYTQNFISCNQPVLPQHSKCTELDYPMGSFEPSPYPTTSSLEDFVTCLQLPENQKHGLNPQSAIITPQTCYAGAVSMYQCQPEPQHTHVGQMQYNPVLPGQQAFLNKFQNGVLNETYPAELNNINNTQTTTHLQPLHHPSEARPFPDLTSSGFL
Vitamin D3 receptor (Homo sapiens), sequence (P11473 whole entry, looked up): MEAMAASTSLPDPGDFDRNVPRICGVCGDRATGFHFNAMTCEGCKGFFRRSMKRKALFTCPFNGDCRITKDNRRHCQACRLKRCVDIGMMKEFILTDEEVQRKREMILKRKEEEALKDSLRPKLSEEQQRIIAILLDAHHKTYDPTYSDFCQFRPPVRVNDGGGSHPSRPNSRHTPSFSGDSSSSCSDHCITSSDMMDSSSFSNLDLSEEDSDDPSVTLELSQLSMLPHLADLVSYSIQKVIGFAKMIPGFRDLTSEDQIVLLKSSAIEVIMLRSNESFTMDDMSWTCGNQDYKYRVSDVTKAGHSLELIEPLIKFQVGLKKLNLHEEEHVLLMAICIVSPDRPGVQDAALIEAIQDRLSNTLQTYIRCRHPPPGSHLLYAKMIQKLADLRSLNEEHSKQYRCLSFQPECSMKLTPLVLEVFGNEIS

Consider `C=CCC1([C@H](C)CCC)C(=O)NC(=O)NC1=O`, for which the Potency result in assay [1], in [2], in assay [3], in assay [4], in [5] and in assay [6] was “inactive” in each case. Moreover, the Potency entry in [7], in [9], in assay [11], in assay [12], in assay [13] and in [15] was “inactive” throughout. The compound was called inactive in assay [8], in assay [10], in assay [14], in [16] and in [17].
Take `COP(=S)(Oc1cc(Cl)c(Br)cc1Cl)c1ccccc1` (configuration not stated): the Potency result in assay [1], in [18], in assay [7], in [11] and in [15] was “inactive” each time. Also, the values for the Potency in [2] and in assay [6] were 27.3 µM (active) and 48.6 µM (active), respectively. Besides, the result in assay [8], in assay [10], in assay [16] and in assay [17] was inactive.
On to `COP(=O)(OC)O/C(=C/Cl)c1cc(Cl)c(Cl)cc1Cl`, for which the Potency result in assay [1], in assay [2], in assay [18], in assay [6], in assay [7] and in [11] was “inactive” in each case. In addition, the Potency entry in assay [13], in assay [20] and in [15] was “inactive” throughout. Besides, the Potency in [19] was 5.75 µM (active). The compound was classed as inactive in assay [8], in assay [10] and in assay [14].
With `CC(Cl)Cl`, the Potency result in assay [1], in assay [2], in [3], in assay [5], in assay [6] and in assay [7] was “inactive” throughout. In addition, the Potency entry in assay [9], in assay [11], in assay [12], in assay [13], in assay [20] and in assay [15] was “inactive” each time. Besides, the compound was classed as inactive in assay [8], in assay [10], in [14], in [16] and in assay [17].
Regarding `CCOc1ccc(C(C)(C)COCc2cccc(Oc3ccccc3)c2)cc1`, the Potency result in assay [1], in assay [2], in assay [3], in assay [5], in assay [6] and in [7] was “inactive” each time. Further, the Potency entry in [9], in [11], in assay [12], in assay [13], in assay [20] and in assay [15] was “inactive” each time. For the same compound, the compound was called inactive in assay [8], in assay [10], in assay [14] and in [16].
In the case of `O=NN1CCCCCC1`, the Potency result in assay [1], in assay [2], in assay [3], in assay [5], in [6] and in [7] was “inactive” throughout. The Potency result in assay [9], in assay [11], in assay [13], in [20] and in assay [15] was “inactive” in each case. In addition, the compound was called inactive in assay [8], in assay [14] and in assay [16].
For the compound `CCOP(O)OCC`, the Potency result in [1], in assay [2], in assay [3], in assay [5], in [6] and in assay [7] was “inactive” throughout. Besides, the Potency entry in assay [9], in [11], in [12], in assay [20] and in [15] was “inactive” in each case. Besides, the outcome in assay [8], in assay [10], in assay [16] and in [17] was inactive.
As for `COC(=O)C(C)N(C(=O)Cc1ccccc1)c1c(C)cccc1C` (configuration not stated), the Potency entry in assay [1], in assay [2], in assay [3], in assay [4], in assay [5] and in assay [6] was “inactive” each time. For the same compound, the Potency result in assay [7], in assay [9], in assay [11], in assay [12], in [20] and in assay [15] was “inactive” in each case. The outcome in assay [8], in assay [10] and in assay [17] was inactive.
Consider `CCCC(=O)Cl`, for which the Potency result in [1], in assay [2], in assay [3], in assay [5], in assay [6] and in assay [7] was “inactive” each time. Besides, the Potency entry in assay [9], in assay [11], in assay [12], in [13], in [20] and in [15] was “inactive” each time. Besides, the outcome in [8], in [10], in [14] and in [16] was inactive.
On to `O=C(CCl)c1ccc(Cl)cc1Cl`, for which the Potency entry in [1], in [2], in [18] and in [13] was “inactive” each time. The Potency is 5.31 µM (active) in assay [19]; “inactive and 26.6 µM (active)” in [6]; 8.41 µM (active) in assay [7]; 18.8 µM (active) in assay [9]; “inactive and 29.8 µM (active)” in [11]; “inactive and 29.8 µM (active)” in [15].
`O=C(O)COc1ccc(Cl)cc1`: the Potency entry in assay [1], in assay [2], in assay [3], in [5], in assay [6] and in [7] was “inactive” throughout. In addition, the Potency result in assay [9], in [11], in assay [12] and in assay [15] was “inactive” in each case. Besides, the compound was called inactive in assay [8], in assay [10] and in assay [16].
